Measured values published in the supplement of paper PMC10849652.
About 7,900 targets were measured; listed, in parts, are those with a hit and a random draw of the rest. About 0.6% of all pairs of compound and target were hits. Unmarked numbers belong to inactive results.

Experiments:
Experiment in all cases: log2 fold change, soluble protein after heating vs DMSO (PISA); higher = thermal stabilisation; K562 cells, 10 uM, 30 min; active = over 0.2 and 3.5 SD of the protein, either way, in both replicates (recomputed)
[1] = compound: CS(=O)(=O)c1ccc(-c2cnc(N)c(C(=O)Nc3ccccc3)n2)cc1
Method in brief: (§1)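 K562 cells at 2×10^6 cells/mL were exposed to 10 μM compound for 30 min, then aliquots were heated for 3 min across 48°C-58°C, pooled, and extracted in PBS containing 0.5% NP-40 at 4°C. The supernatant after 21,000xg for 90 min was taken as soluble protein and measured by TMTpro 16plex LC-MS/MS with channel sums equalised. Thermal stability is reported relative to control samples, with values from duplicates. Fold changes are given on a log2 scale.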

crizotinib = compound: C[C@@H](Oc1cc(-c2cnn(C3CCNCC3)c2)cnc1N)c1c(Cl)ccc(F)c1Cl [crizotinib]
Method in brief: as §1

[2] = compound: C[C@@H]1COCCN1C2=NC(=NC(=C2)C3(CC3)S(=O)(=O)C)C4=C5C=CNC5=CC=C4
Method in brief: as §1

[3] = compound: C[C@H](C1=CC=C(C=C1)C(=O)NC2=C3C=CNC3=NC=C2)N
Method in brief: as §1

duvelisib = compound: C[C@H](Nc1ncnc2nc[nH]c12)c1cc2cccc(Cl)c2c(=O)n1-c1ccccc1 [duvelisib]
Method in brief: as §1

gandotinib = compound: Cc1cc(Nc2cc(CN3CCOCC3)c3nc(C)c(Cc4ccc(Cl)cc4F)n3n2)n[nH]1 [gandotinib]
Method in brief: as §1

tozasertib = compound: Cc1cc(Nc2cc(N3CCN(C)CC3)nc(Sc3ccc(NC(=O)C4CC4)cc3)n2)n[nH]1 [tozasertib]
Method in brief: as §1

[4] = compound: Cc1cc(SCc2sc(-c3ccc(C(F)(F)F)cc3)nc2C)ccc1OCC(=O)O
Method in brief: as §1

doramapimod = compound: Cc1ccc(-n2nc(C(C)(C)C)cc2NC(=O)Nc2ccc(OCCN3CCOCC3)c3ccccc23)cc1 [doramapimod]
Method in brief: as §1

ispinesib = compound: Cc1ccc(C(=O)N(CCCN)[C@@H](c2nc3cc(Cl)ccc3c(=O)n2Cc2ccccc2)C(C)C)cc1 [ispinesib]
Method in brief: as §1

bafetinib = compound: Cc1ccc(NC(=O)c2ccc(CN3CC[C@H](N(C)C)C3)c(C(F)(F)F)c2)cc1Nc1nccc(-c2cncnc2)n1 [bafetinib]
Method in brief: as §1

[5] = compound: Cc1cccc(CC(=O)N2CCc3c2ccc(-c2cn(C)c4ncnc(N)c24)c3F)n1
Method in brief: as §1

nilotinib = compound: Cc1cn(-c2cc(NC(=O)c3ccc(C)c(Nc4nccc(-c5cccnc5)n4)c3)cc(C(F)(F)F)c2)cn1 [nilotinib]
Method in brief: as §1

[6] = compound: Cc1nc(Nc2n[nH]c3c2CN(C(=O)N[C@H](CN(C)C)c2ccccc2)C3(C)C)c2sccc2n1
Method in brief: as §1

dasatinib = compound: Cc1nc(Nc2ncc(C(=O)Nc3c(C)cccc3Cl)s2)cc(N2CCN(CCO)CC2)n1 [dasatinib]
Method in brief: as §1

[7] = compound: Cc1ncc(-c2ccnc(Nc3ccc(S(C)(=O)=O)cc3)n2)n1C(C)C
Method in brief: as §1

[8] = compound: Cn1cc(-c2ccc3c(c2)CCN3C(=O)Cc2cccc(C(F)(F)F)c2)c2c(N)ncnc21
Method in brief: as §1

[9] = compound: Cn1cc(-c2ccc3nnc(C(F)(F)c4ccc5ncccc5c4)n3n2)cn1
Method in brief: as §1

tipifarnib = compound: Cn1cncc1[C@@](N)(c1ccc(Cl)cc1)c1ccc2c(c1)c(-c1cccc(Cl)c1)cc(=O)n2C [tipifarnib]
Method in brief: as §1

mubritinib = compound: FC(F)(F)c1ccc(/C=C/c2nc(COc3ccc(CCCCn4ccnn4)cc3)co2)cc1 [mubritinib]
Method in brief: as §1

Chain of UniProt P62070 (P62070 whole entry, looked up): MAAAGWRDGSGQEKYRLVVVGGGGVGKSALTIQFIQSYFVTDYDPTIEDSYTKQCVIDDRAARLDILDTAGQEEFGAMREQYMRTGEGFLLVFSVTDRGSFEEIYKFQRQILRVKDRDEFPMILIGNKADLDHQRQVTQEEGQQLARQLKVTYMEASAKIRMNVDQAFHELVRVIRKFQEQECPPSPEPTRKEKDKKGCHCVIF
Chain of UniProt Q9BVS4 (Q9BVS4 whole entry, looked up): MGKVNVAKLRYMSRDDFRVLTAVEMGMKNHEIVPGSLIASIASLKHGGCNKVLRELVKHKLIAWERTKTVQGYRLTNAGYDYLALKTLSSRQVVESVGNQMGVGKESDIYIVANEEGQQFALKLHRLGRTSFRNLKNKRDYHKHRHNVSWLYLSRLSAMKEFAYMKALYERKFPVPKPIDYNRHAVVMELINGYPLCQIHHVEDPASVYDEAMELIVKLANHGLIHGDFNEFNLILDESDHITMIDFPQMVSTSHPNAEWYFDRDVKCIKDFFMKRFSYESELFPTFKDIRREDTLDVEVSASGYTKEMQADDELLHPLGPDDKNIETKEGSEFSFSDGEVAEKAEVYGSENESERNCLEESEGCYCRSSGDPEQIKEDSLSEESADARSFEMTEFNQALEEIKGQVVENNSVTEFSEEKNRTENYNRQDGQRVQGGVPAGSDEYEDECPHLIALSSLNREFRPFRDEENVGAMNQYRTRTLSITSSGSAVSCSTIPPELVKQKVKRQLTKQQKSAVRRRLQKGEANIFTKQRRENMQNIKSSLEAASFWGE
Chain of UniProt Q9UKL0 (Q9UKL0 whole entry, looked up): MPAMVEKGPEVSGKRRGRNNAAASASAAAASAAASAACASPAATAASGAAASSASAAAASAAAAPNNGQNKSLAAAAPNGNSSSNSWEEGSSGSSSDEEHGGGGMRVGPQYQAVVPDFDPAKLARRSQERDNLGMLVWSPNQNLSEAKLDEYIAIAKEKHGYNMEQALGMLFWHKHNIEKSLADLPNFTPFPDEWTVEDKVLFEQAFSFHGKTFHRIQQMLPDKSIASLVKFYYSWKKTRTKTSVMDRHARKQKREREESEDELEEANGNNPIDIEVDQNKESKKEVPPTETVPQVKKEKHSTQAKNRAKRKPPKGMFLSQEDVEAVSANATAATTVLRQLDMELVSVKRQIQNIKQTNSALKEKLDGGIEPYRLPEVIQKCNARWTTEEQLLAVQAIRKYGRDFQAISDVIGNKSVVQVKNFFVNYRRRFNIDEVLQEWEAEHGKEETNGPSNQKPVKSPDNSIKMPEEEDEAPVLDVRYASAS
Chain of UniProt Q9UBS8 (Q9UBS8 whole entry, looked up): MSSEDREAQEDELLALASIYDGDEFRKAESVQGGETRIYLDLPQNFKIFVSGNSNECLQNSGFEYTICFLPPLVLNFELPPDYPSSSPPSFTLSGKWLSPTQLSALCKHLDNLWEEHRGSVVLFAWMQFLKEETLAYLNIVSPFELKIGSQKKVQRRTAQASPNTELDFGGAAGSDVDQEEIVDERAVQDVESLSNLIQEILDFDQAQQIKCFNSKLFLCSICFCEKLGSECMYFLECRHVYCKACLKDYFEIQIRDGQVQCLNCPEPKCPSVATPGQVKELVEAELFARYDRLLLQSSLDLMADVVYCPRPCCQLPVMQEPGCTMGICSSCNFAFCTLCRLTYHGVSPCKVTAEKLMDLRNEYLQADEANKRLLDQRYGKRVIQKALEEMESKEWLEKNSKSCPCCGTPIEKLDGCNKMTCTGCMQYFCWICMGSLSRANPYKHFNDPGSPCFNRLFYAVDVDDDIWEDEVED
Chain of UniProt O75792 (O75792 whole entry, looked up): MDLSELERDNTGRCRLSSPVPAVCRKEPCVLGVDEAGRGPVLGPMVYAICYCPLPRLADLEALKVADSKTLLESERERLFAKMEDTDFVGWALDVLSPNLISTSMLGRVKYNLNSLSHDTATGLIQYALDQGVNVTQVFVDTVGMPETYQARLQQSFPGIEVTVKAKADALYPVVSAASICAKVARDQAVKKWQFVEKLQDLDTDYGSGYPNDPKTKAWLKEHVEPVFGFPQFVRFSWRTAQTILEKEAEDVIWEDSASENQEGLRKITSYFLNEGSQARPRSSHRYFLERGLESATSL
Chain of UniProt O43818 (O43818 whole entry, looked up): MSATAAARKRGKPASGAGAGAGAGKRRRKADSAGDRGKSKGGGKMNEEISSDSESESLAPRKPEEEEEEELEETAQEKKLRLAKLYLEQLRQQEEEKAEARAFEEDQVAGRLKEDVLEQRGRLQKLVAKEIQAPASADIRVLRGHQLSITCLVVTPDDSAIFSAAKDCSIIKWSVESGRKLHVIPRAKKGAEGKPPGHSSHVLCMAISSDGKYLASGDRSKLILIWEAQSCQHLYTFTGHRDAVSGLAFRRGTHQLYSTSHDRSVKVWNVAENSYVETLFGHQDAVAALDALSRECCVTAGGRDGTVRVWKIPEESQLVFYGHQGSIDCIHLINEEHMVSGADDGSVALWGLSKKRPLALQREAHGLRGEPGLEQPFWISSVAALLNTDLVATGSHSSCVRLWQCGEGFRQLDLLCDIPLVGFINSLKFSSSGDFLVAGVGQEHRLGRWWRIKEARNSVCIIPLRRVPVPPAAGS
Chain of UniProt O15027 (O15027 whole entry, looked up): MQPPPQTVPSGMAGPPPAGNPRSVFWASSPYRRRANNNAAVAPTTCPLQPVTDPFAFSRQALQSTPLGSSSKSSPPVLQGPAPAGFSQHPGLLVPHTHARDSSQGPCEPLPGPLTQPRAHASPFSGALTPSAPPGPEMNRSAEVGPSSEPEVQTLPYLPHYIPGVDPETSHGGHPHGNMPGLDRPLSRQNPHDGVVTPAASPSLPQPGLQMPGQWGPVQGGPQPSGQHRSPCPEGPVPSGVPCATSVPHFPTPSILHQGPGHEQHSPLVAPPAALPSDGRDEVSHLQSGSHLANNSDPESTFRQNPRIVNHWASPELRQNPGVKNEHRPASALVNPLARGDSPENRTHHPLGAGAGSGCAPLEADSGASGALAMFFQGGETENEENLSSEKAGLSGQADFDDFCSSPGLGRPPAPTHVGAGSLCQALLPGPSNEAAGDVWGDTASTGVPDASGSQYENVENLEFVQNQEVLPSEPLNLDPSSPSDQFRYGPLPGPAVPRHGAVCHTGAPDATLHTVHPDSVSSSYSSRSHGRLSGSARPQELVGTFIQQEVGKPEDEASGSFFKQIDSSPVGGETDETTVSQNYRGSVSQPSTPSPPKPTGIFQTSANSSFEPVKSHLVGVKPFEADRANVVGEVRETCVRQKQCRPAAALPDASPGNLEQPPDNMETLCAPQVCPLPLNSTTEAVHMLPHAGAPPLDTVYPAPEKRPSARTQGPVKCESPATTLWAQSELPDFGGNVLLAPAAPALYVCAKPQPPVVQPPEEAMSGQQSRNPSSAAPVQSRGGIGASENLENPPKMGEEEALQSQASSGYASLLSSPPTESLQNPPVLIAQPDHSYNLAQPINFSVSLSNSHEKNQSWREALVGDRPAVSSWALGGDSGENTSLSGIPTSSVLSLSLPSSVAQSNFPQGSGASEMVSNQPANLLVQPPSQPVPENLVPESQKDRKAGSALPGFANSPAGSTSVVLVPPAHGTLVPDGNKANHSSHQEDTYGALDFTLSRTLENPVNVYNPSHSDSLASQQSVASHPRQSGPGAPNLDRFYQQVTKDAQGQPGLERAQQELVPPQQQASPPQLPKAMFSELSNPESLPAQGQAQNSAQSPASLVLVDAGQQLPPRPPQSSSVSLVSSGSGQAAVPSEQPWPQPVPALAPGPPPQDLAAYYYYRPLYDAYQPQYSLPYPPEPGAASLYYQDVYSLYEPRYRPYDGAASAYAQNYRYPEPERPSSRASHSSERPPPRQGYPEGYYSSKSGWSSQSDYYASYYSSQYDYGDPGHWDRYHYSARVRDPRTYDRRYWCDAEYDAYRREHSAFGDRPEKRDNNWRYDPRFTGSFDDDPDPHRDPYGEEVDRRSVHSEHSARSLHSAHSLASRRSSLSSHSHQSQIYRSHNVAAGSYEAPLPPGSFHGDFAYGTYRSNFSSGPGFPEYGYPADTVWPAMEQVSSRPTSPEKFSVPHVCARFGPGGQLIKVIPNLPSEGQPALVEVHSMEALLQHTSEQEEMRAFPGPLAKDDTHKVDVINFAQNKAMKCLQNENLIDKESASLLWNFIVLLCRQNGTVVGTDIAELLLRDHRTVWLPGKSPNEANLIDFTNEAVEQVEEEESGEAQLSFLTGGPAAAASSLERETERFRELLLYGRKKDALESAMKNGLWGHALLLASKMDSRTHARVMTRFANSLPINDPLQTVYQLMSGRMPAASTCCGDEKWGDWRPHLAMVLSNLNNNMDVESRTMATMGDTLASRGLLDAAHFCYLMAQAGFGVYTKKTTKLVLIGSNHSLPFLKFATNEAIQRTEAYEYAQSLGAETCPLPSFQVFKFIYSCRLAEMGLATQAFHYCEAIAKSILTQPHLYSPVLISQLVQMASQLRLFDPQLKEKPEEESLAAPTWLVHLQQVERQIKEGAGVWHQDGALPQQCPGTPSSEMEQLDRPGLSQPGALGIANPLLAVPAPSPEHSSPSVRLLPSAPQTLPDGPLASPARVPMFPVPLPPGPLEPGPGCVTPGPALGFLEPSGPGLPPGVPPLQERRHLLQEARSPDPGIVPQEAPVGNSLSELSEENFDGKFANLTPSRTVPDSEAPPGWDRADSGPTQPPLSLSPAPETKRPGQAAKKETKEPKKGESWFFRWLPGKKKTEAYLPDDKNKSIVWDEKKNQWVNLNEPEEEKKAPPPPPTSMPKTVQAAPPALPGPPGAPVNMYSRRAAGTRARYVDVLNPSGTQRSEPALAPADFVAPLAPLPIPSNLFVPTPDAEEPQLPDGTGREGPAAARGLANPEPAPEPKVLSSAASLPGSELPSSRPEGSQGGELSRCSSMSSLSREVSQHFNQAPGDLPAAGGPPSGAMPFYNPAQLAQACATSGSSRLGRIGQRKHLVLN

Target | log2 fold change [1] | log2 fold change (crizotinib) | log2 fold change [2] | log2 fold change [3] | log2 fold change (duvelisib) | log2 fold change (gandotinib) | log2 fold change (tozasertib) | log2 fold change [4] | log2 fold change (doramapimod) | log2 fold change (ispinesib) | log2 fold change (bafetinib) | log2 fold change [5] | log2 fold change (nilotinib) | log2 fold change [6] | log2 fold change (dasatinib) | log2 fold change [7] | log2 fold change [8] | log2 fold change [9] | log2 fold change (tipifarnib) | log2 fold change (mubritinib)
SEC16A isoform 5 (UniProt O15027) | -0.032 | -0.231 | -0.113 | 0.143 | 0.004 | 0.087 | -0.014 | 0.118 | 0.023 | -0.119 | 0.023 | 0.096 | 0.017 | -0.048 | -0.169 | 0.021 | -0.006 | -0.051 | 0.012 | -0.081
RNASEH2A (UniProt O75792) | 0.106 | -0.134 | -0.045 | -0.032 | 0.011 | 0.156 | -0.028 | 0.029 | -0.023 | -0.001 | -0.111 | -0.303 (active) | -0.025 | 0.024 | -0.159 | -0.047 | 0.056 | 0.038 | -0.003 | 0.059
RCOR1 (UniProt Q9UKL0) | 0.011 | -0.033 | 0.095 | 0.071 | 0.088 | -0.046 | 0.005 | 0.041 | 0.001 | -0.031 | 0.011 | 0.021 | -0.034 | -0.107 | -0.063 | -0.062 | -0.005 | 0.033 | -0.087 | 0.07
RIPK1 (UniProt Q13546) | 0.058 | 0.274 | -0.01 | 0.09 | -0.1 | 0.301 | 1.05 (active) | 0.118 | 0.031 | -0.155 | 0.209 | 1.12 (active) | -0.007 | -0.196 | 0.197 | 1.18 (active) | 1.49 (active) | -0.052 | -0.121 | -0.089
SASH1 (UniProt O94885) | 0.023 | -0.122 | -0.077 | -0.024 | 0.032 | -0.028 | 0.088 | 0.198 | -0.031 | -0.116 | -0.052 | -0.006 | -0.079 | -0.071 | -0.046 | 0.034 | 0.011 | 0.073 | 0.025 | 0.032
RPS3A (UniProt P61247) | -0.064 | 0.022 | -0.182 | 0.196 | -0.09 | 0.175 | 0.016 | 0.029 | 0.044 | -0.072 | 0.243 | -0.031 | 0 | 0.201 | 0.099 | -0.033 | -0.127 | -0.045 | 0.096 | -0.058
RNF14 (UniProt Q9UBS8) | 0.034 | 0.014 | 0.081 | -0.053 | 0.031 | 0.001 | 0.058 | 0.041 | -0.025 | -0.032 | -0.033 | 0.05 | -0.002 | -0.07 | -0.136 | -0.048 | -0.017 | 0.033 | -0.05 | 0.017
SEC23A (UniProt Q15436) | 0.001 | -0.016 | 0.061 | -0.102 | 0.017 | -0.109 | 0.021 | 0.03 | -0.092 | 0.023 | -0.011 | 0.024 | -0.012 | 0.014 | -0.07 | -0.009 | -0.018 | -0.052 | -0.013 | -0.002
RAC3 (UniProt P60763) | 0.074 | 0.097 | 0.073 | -0.027 | 0.145 | 0 | -0.086 | 0.005 | 0.262 (active) | -0.013 | 0.015 | -0.221 | 0.03 | 0.036 | -0.169 | -0.016 | 0.107 | 0.064 | 0.03 | -0.008
RCN3 (UniProt Q96D15) | -0.016 | -0.028 | -0.02 | -0.041 | -0.022 | 0.029 | -0.087 | -0.058 | 0.092 | -0.033 | -0.015 | -0.318 (active) | 0.015 | -0.011 | 0.045 | 0.011 | 0.162 | 0.057 | -0.038 | -0.056
SART3, A0A499FI31 | -0.011 | 0.097 | 0.049 | -0.124 | 0.012 | -0.056 | 0.078 | 0.051 | -0.03 | 0.038 | -0.057 | 0.039 | -0.02 | -0.189 | -0.128 | -0.261 (active) | 0.029 | -0.001 | 0.008 | 0.024
RRP9 (UniProt O43818) | -0.05 | 0.084 | -0.2 | 0.031 | -0.029 | 0.056 | 0.121 | -0.054 | 0.063 | 0.12 | -0.02 | -0.103 | 0.046 | -0.042 | 0.106 | -0.107 | -0.062 | -0.102 | 0.074 | -0.046
SAMSN1 isoform 3 (UniProt Q9NSI8) | 0.024 | -0.082 | 0.043 | -0.027 | 0.006 | -0.077 | -0.013 | 0.019 | -0.052 | -0.069 | -0.049 | 0.04 | -0.036 | -0.169 | -0.09 | 0.02 | 0.029 | 0.037 | -0.015 | 0.048
RPS27A (UniProt P62979) | 0.05 | 0.053 | -0.229 | 0.088 | -0.218 | 0.347 | 0.013 | 0 | -0.049 | -0.047 | 0.147 | 0.023 | 0.056 | 0.2 | 0.119 | 0.007 | -0.172 | 0 | 0.079 | -0.121
RRAS2 isoform 4 (UniProt P62070) | 0.044 | 0.162 | -0.001 | -0.152 | -0.002 | -0.016 | -0.048 | -0.042 | 0.012 | -0.019 | -0.05 | -0.082 | 0.111 | -0.021 | 0.066 | 0.025 | 0.062 | -0.03 | 0.088 | -0.025
RIOK2 (UniProt Q9BVS4) | 0.059 | -0.057 | -0.167 | 0.189 | -0.037 | 0.263 | -0.001 | 0.053 | 0.084 | -0.019 | 0.27 | 0.003 | 0.094 | 0.202 | 0.013 | 0.231 | -0.041 | -0.067 | -0.003 | 0.014
